# Laboratory results published in PubChem BioAssay (NCATS).
# A number with no mark means an inactive call. Results filed as inconclusive are left out. A call without a number means that no potency is given here. The source made the active and inactive calls. Calls follow the shape of the dose curve; as a rule, active = well fitted curve in the direction sought with a large enough effect; inconclusive = small, poorly fitted or top-dose-only effect, or another doubt; inactive = no such curve, though single readings can be large; an effect the other way counts as inactive or inconclusive.
# How the values were obtained:
# [1] = HEK293 18hr Apoptosis Induction qHTS against the NCATS CANVASS Library (AID 1347357)
# Outline: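 Luminescent caspase-3/7 signal is measured in HEK293 cells exposed for 18 hours to an 11-point concentration series; doxorubicin serves as the plate control.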
# [2] = HPAF-II 12hr Apoptosis Induction qHTS against the NCATS CANVASS Library (AID 1347358)
# Outline: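 HPAF-II cells (500/well, DMEM + 10% FBS) were exposed to compounds for 12 hours at 37 degrees C. Caspase-3/7 activity was then read by Caspase-Glo 3/7 luminescence after 15 min at room temperature.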
# [3] = HEK293 24hr Apoptosis Induction qHTS against the NCATS CANVASS Library (AID 1347359)
# Outline: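 HEK293 cells (500/well, DMEM + 10% FBS) were exposed to compounds in an 11-point series for 24 hours at 37 degrees C, then caspase-3/7 activity was read by Caspase-Glo DEVD luciferase luminescence after 15 min.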
# [4] = HPAF-II 18hr Apoptosis Induction qHTS against the NCATS CANVASS Library (AID 1347360)
# Outline: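 Apoptosis was scored as caspase-3/7 activity in HPAF-II pancreatic cancer cells treated 18 hours with an 11-point concentration series.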
# [5] = HEK293 12hr Apoptosis Induction qHTS against the NCATS CANVASS Library (AID 1347361)
# Outline: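 Apoptosis in HEK293 was scored as caspase-3/7 luminescence following 12 h treatment with a compound concentration series in qHTS format.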
# [6] = tested on: NAD(P)H diaphorase (Clostridium kluyveri); assay: Diaphorse counterscreen qHTS: Assay Interference Panel against the NCATS CANVASS Library (AID 1347362)
# Outline: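 Clostridium kluyveri diaphorase in PBS with 0.01% Tween-20 was preincubated 15 min at room temperature in the dark with compounds (11-point series). Resorufin fluorescence (ex 525/20, em 598/25) was read 5 min after adding resazurin/NADH.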
# [7] = target: Luciferin 4-monooxygenase (Photinus pyralis) (UniProt P08659); assay: Firefly luciferase counterscreen qHTS: Assay Interference Panel against the NCATS CANVASS Library (AID 1347363); also: series mostly up to about 57 µM
# Luciferin 4-monooxygenase (Photinus pyralis), sequence (P08659 whole entry, looked up): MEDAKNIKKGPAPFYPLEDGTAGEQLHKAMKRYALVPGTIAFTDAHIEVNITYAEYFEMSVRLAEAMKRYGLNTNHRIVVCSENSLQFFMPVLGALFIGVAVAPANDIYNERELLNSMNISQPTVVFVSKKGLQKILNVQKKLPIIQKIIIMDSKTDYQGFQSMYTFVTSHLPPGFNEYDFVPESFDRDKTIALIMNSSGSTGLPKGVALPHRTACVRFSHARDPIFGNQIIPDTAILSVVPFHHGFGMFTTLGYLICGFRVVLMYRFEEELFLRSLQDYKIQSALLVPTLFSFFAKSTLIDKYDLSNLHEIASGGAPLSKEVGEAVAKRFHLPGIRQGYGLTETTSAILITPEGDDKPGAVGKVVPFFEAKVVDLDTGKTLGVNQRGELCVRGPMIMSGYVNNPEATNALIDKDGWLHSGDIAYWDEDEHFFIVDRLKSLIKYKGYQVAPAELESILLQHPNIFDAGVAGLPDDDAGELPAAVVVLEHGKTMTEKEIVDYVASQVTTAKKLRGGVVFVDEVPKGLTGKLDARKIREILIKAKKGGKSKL
# Outline: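 Purified P. pyralis luciferase was added to compounds (11-point series) preincubated 15 min at room temperature with substrate containing 0.013 mM D-luciferin and 0.013 mM ATP; luminescence was read after 5 min.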
# [8] = qHTS for ATAD5 Agonist screened against the NCATS CANVASS Library (AID 1347367);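 also: luciferase reporter driven by ATAD5 which rises upon DNA damage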
# Outline: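 Step one plated reporter cells and let them acclimate 5hr. Step two pinned compounds with MMS as positive and 0.46% DMSO as negative control. After 16hr incubation, fluorescence viability then luminescence were read.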
# [9] = target: Nuclear receptor subfamily 1 group I member 3 (Homo sapiens) (UniProt Q14994); assay: qHTS for Constitutive Androstane Receptor (CAR) Antagonist screened against the NCATS CANVASS Library (AID 1347372);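 also: cells stimulated with 50 nM CITCO agonist so inhibition reflects antagonism; series mostly up to about 46 µM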
# Nuclear receptor subfamily 1 group I member 3 (Homo sapiens), sequence (Q14994 whole entry, looked up): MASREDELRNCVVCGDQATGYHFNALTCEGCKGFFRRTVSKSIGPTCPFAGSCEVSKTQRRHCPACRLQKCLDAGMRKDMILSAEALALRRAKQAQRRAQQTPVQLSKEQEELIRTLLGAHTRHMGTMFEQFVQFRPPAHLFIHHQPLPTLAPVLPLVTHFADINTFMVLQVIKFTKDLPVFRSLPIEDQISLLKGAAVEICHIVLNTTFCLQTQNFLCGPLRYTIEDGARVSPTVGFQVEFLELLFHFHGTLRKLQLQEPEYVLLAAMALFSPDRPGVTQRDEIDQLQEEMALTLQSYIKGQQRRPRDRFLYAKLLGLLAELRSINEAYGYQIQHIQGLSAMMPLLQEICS
# Outline: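 HepG2 cells stably carrying hCAR and a CYP2B6-2.2kb luciferase reporter were exposed to compounds plus 50 nM CITCO for 24hr at 37C. CAR activity was read by ONE-Glo luminescence, with viability measured first by CellTiter-Fluor.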
# [10] = target: Nuclear receptor subfamily 1 group I member 3 (Homo sapiens) (UniProt Q14994); assay: qHTS for Constitutive Androstane Receptor (CAR) Agonist screened against the NCATS CANVASS Library (AID 1347373);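 also: every well also contained 1.5 µM PK11195 alongside the test compound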; also: potency is read from the fitted curve at half-maximal effect
# Outline: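 HepG2 cells stably expressing hCAR and a CYP2B6-2.2kb luciferase reporter were treated for 24hr at 37C with compounds (11-point qHTS) in the presence of 1.5uM PK11195. Reporter activation was read by ONE-Glo luminescence.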
# [11] = qHTS for Hypoxia signaling pathway (HIF-1) agonists against the NCATS CANVASS Library (AID 1347375)
# Outline: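 HRE-bla ME-180 cells (beta-lactamase reporter under hypoxia responsive element) in 0.5% dialyzed FBS medium, 5 h at 37C, then compound 17 h, 11-point qHTS series. CCF4-AM FRET substrate 2 h RT; 460/530 nm emission read.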
# [12] = 10-beta competent E. coli microbial cell viability qHTS against the NCATS CANVASS Library (AID 1347376); also: series mostly up to about 46 µM
# Outline: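 10-beta competent E. coli (0.9 OD culture diluted to 0.2 OD) exposed to compounds in an 11-point qHTS series, incubated overnight at 37C, 5% CO2. Viability read as ATP by BacTiter-Glo luminescence after 20 min at room temperature.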
# [13] = qHTS for Inflammasome Signaling Inhibitors: IL-1-beta AlphaLISA screen against the NCATS CANVASS Library (AID 1347379);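 also: human THP-1 cells primed with LPS then triggered with ATP; secreted IL-1B measured as AlphaLISA emission at 615 nm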; also: potency is read from the fitted curve at half-maximal effect
# Outline: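 Human THP-1 cells were pretreated 1 hr at 37 °C with compounds (up to 57.5 uM final), then stimulated with LPS (250 ng/mL final) and ATP (1.25 mM final). Secreted IL-1B was read by AlphaLISA after 16 hr.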
# [14] = Inflammasome Signaling qHTS Counterscreen: IL-1-beta AlphaLISA counterscreen against the NCATS CANVASS Library (AID 1347381);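 also: cell-free check with purified IL-1β in medium and no THP-1 cells; series mostly up to about 57 µM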
# Outline: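 To flag interference with the AlphaLISA read-out, a known amount of purified IL-1-beta (4 pg) replaced cell supernatant. Detection used anti-IL-1-beta acceptor beads, biotinylated antibody and streptavidin donor beads at room temperature.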
# [15] = Cytotoxicity qHTS for assessment of Hepg2 cells membrane integrity screened against the NCATS CANVASS Library (AID 1347387)
# Outline: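 HepG2 cells (2000/well) attached overnight at 37C, then received compounds in an 11-point series at 0.59 nM - 46 uM final for 5 hr. LDH release was detected fluorometrically (ex 560/em 590 nm) with CytoTox-ONE reagent after 10 min at room temperature.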
# [16] = qHTS for activators of dead-cell proteases activity screened against the NCATS CANVASS Library (AID 1347392);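 also: luminescence from protease leaking out of membrane-damaged cells cleaving impermeant substrate; rising signal means more cytotoxicity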
# Outline: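 HepG2 cells (2000/well) attached 18 h at 37C, then exposed 5 h to compounds (11-point qHTS). Dead-cell protease activity read as luminescence from cell-impermeant AAF-aminoluciferin substrate after 15 min at room temperature.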
# [17] = qHTS for ATAD5 Antagonist screened against the NCATS CANVASS Library (AID 1347370);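 also: HEK293T cells carrying an ATAD5 luciferase reporter co-treated with 10 µM 5-fluorouridine; series mostly up to about 46 µM; nearly all actives have a fitted effect of over 65% in size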
# Outline: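 HEK293T cells with a stably integrated ATAD5-controlled luciferase reporter were exposed to compounds (11-pt) alongside 10 uM 5-fluorouridine as ATAD5 stabilizer for 16hr at 37C. Viability was read by CellTiter-Fluor fluorescence, then ATAD5 by luminescence.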
# [18] = J3T Cancer Cell Toxicity qHTS against the NCATS CANVASS Library (AID 1347371)
# Outline: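 J3T dog glioma cells (500 cells/well) were exposed to compounds in an 11-point series for 72 hr at 37C, 5% CO2. Cytotoxicity was read as ATP content by CellTiterGlo luminescence.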
# [19] = Viability qHTS for inhibitors of the SERCaMP assay screened against the NCATS CANVASS Library (AID 1347400); also: nearly all actives have a fitted effect of over 70% in size; also: potency is read from the fitted curve at half-maximal effect
# Outline: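 SH-SY5Y-GLuc SERCaMP MJH297-derived cells (1000 cells/well) were pre-incubated 4 h at 37C, then exposed to compounds for 48 h. Viability was read as CellTiter-Glo luminescence; bortezomib served as positive control.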
# [20] = KB-3-1 Cancer Cell Toxicity qHTS against the NCATS CANVASS Library (AID 1347366); also: nearly all actives have a fitted effect of over 75% in size
# Outline: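 Seed KB-3-1 cells at 500/well in DMEM with 10% FBS, add compounds, incubate 72 hr at 37C and 5% CO2, then add CellTiter-Glo and read luminescence after 10 minutes.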
SMILES,Potency [1],Potency [2],Potency [3],Potency [4],outcome [5],Potency [6],Potency [7],Potency [8],Potency [9],Potency [10],outcome [11],outcome [12],Potency [13],outcome [14],outcome [15],Potency [16],Potency [17],Potency [18],Potency [19],Potency [20]
O=C1CC2OCC=C3CN4C5CC3C2[C@@H]2N1c1ccccc1[C@]52C[C@@H]4C1=C[C@H]2C3CC4N(CC[C@@]45c4ccccc4N(C1=O)[C@@H]25)C/C3=C/CO (some centres not stated),inactive,inactive,inactive,inactive,inactive,inactive,inactive,inactive,inactive,11.7 µM (active),inactive,inactive,24.3 µM (active),inactive,inactive,inactive,,,,
O=C(OC[C@H]1O[C@@H](OC(=O)c2cc(O)c(O)c(O)c2)[C@H](OC(=O)c2cc(O)c(O)c(O)c2)[C@@H](OC(=O)c2cc(O)c(O)c(O)c2)[C@@H]1OC(=O)c1cc(O)c(O)c(O)c1)c1cc(O)c(O)c(O)c1,inactive,inactive,inactive,inactive,inactive,,,inactive,inactive,inactive,,inactive,inactive,inactive,inactive,inactive,inactive,inactive,34 µM (active),
C=C1CCC2C(C)(C(=O)O)CCC(CC/C(C)=C/C(=O)NC(CCC(N)=O)C(=O)O)[C@@]2(C)C1 (some centres not stated),inactive,inactive,inactive,inactive,inactive,inactive,inactive,inactive,inactive,inactive,inactive,inactive,inactive,inactive,inactive,inactive,inactive,inactive,inactive,inactive
